Assay results taken from PubChem BioAssay (NCI).
Values joined by “and” are separate entries in the source; they are usually repeats but may differ in a detail not shown here. Identical values can stand only once. About 83,000 compounds went through this panel and 20% of them were active in at least one assay; those are over-represented in the sample as a whole.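 Cells were grown in 96-well plates and exposed to the test compound at a single concentration for 48 hours; results are reported as percent growth, with values below 10 considered active.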 Values without a mark were called inactive. Active and inactive are the calls of the source.

test system: OVCAR-4 ovarian; assay: NCI-60 one-dose screen, 48 h (100 = growth as untreated, 0 = no growth, -100 = all killed); conditions: 10 µM
Experimental: Growth inhibition of the OVCAR-4 human tumor cell line is measured as a screen for anti-cancer activity. Cells are grown in 96 well plates and exposed to the test compound for 48 hours. Compounds are tested at a single concentration, which is 10^-5 M for most compounds. The reported endpoint is percent growth (GI% or GIPRCNT), where numbers from 0 - 100% represent growth inhibition, and numbers from -100% - 0 represent cell death. For example, a value of 40 represents 60% growth inhibition. A value of 0 means no net growth occurred over the course of the experiment. A value of -40 indicates 40% of cells at the beginning of the experiment died by the end of the experiment. A value of -100 means all cells are dead at the end of the experiment.
NCI-60 Human Tumor Cell Lines Screen was performed using the standard one-dose NCI protocol, which is described in more detail at https://dtp.cancer.gov/discovery_development/nci-60/default.htm.
Compounds with GIPRCNT values below 10 were considered active. Activity score was based on GIPRCNT using the following formula: […]
Score is 0 for GIPRCNT values of 100 or above, 50 for GIPRCNT values of 0, and 100 for GIPRCNT values of -100.

Compound | growth
O=C(O)CCCc1ccc(N(CCCl)CCCl)cc1 | 102% and 107%

same assay, conditions: 10 µM unless noted

Compound | growth
Cc1cc[n+](CCc2ccccc2)cc1 | 90.3% and 104%
S=P(SP(=S)(c1ccccc1)c1ccccc1)(c1ccccc1)c1ccccc1 | 111%
O=P(O)(Nc1ccccc1)Nc1ccccc1 | 99.9%
CCC(Br)(CC)C(=O)NC(N)=O | 101%
CCCn1cc2c3c(cccc31)[C@H]1C[C@@H](C)CN(C)[C@@H]1C2 | 80.6%
O=C(CCCN1CCC2(CC1)C(=O)NCN2c1ccccc1)c1ccc(F)cc1 | 103% and 62.4%
COc1cc2c(cc1OC)-c1c3c(cc4c1[C@@H](C2)N(C)CC4)OCO3 | 44.2%
Cn1cc(C(=O)C[n+]2ccccc2)c2ccccc21 | 90.4%
CC1(C)CN=C(NN=C(/C=C/c2ccc(C(F)(F)F)cc2)/C=C/c2ccc(C(F)(F)F)cc2)NC1 | -92.3% (active)
O=C(O)C(Br)CBr (stereo not given) | 97.1%
C[C@]12CC[C@H]3[C@@H](CC=C4c5nc(-c6ccc(Br)cc6)sc5CC[C@@]43C)[C@@H]1CC[C@@H]2O | 95.1%
O=C=Nc1ccc(Br)cc1 | 98.5%
C[C@]12CCc3sc(Nc4ccc(F)cc4F)nc3C1=CC[C@@H]1[C@@H]2CC[C@]2(C)C(=O)CC[C@@H]12 | 66.7%
C=CC1CN2CCC1CC2C(O)c1ccnc2ccccc12 (stereo not given) | 129%
O=NN(c1ccccc1)c1ccccc1 | 110%
O=C1c2ccccc2C(=O)N1N1CC1c1ccccc1 (stereo not given) | 101%
O=C(Cc1ccccc1)c1ccccc1 | 99.3%
OCCN=Cc1c[nH]c2ccccc12 | 94%
Nc1ccc2c(c1)Cc1cc(N)ccc1-2 | 95.5%

Compound | growth
CC1(C)S[C@H]2CC[C@H]3OC(=O)[C@@H]1N23 | 97.2%
CC/C(=C(\c1ccc(OCCN2CCOCC2)cc1)c1ccc(OC(=O)Cc2ccccc2)cc1)c1ccc(Cl)cc1 | 120%
O=CC1(c2ccccc2)CCN(Cc2ccccc2)CC1 | 103%
C=CC[PH+](c1ccccc1)c1ccccc1.C=CC[PH+](c1ccccc1)c1ccccc1.[Pt+2].[S-]c1ncccn1.[S-]c1ncccn1 | 17.6%
CC/C(Cc1ccccc1)=C(\c1ccc(OCCN2CCCC2)cc1)c1ccc(OC(=O)NCc2ccccc2)cc1 | 59.9%
C/C(=C\c1ccn(-c2ccc(N)c(C(F)(F)F)c2)n1)[C@@H]1C[C@@H]2O[C@]2(C)CCC[C@H](C)[C@H](O)[C@@H](C)C(=O)C(C)(C)[C@@H](O)CC(=O)O1 | 55.1%
N#Cc1ccc(Cl)cc1 | 115%
O=C(NC(Cl)=C(Cl)Cl)P(=O)(c1ccccc1)c1ccccc1 | 101%
Cc1nnc([S-])o1.[Au+].c1ccc([PH+](c2ccccc2)c2ccccc2)cc1 | 60.4%
CN(C)c1ccc(C=C2C(=O)NC(=O)NC2=O)cc1 | 116%
CCN(CC)CCn1c(=O)n(C)c2ccccc21 | 109%
CC[C@H](C)[C@H](NC(=O)CN(C)C)C(=O)N(C)[C@H](C[C@@H](OC(C)=O)c1nc(C(=O)NC23C4C5C2C2C3C4C52C(=O)OC)cs1)C(C)C (stereo not given in full) | 48.7%
Cc1cc(Br)c([N+](=O)[O-])cc1[N+](=O)[O-] | 113%
Cc1cc2c(cc1-c1ccnc(/C=C/C(=O)O)c1)C(C)(C)CCC2(C)C | 104%
NC(N)=NC(N)=Nc1ccc(Cl)cc1 | 96.3%
CO/N=C1\CC[C@]2(C)[C@H]3CC[C@]4(C)C(=O)CC[C@H]4[C@@H]3C[C@@H]3SC(N)=N[C@@]32C1 | 90.9%
C[C@]12CCc3nc(-c4ccc(O)c(O)c4)sc3C1=CC[C@@H]1[C@@H]2CC[C@]2(C)C(=O)CC[C@@H]12 | 67.1%
CC[C@H](C)[C@H](NC(=O)CN(C)C)C(=O)N(C)[C@H](C[C@@H](OC(C)=O)c1nc(C(=O)NC23CC(C(=O)OC)(C2)C3)cs1)C(C)C | 47.9%
O=NN1CCCCC1 | 110%

same assay, conditions: 75 µM

Compound | growth [%]
O=C(O)CCCc1ccc(N(CCCl)CCCl)cc1 | 83.2
